Measured values taken from PubChem BioAssay (Tox21).
Records with an inconclusive call do not appear. Active and inactive are the calls of the source. Unless noted, calls follow the shape of the dose curve; as a rule, active = well fitted curve in the direction sought with a large enough effect in the repeat runs; inconclusive = weak or mixed curves; inactive = no such curve, though single readings can be large; an effect the other way counts as inactive or inconclusive.

Assays:
[1] = target: Progesterone receptor (Homo sapiens) (UniProt P06401); test: qHTS assay to identify small molecule agonists of the progesterone receptor (PR) signaling pathway (AID 1346784; calls by dose curve; also: nearly all actives have a fitted effect of over 30% in size)
Sequence of Progesterone receptor (Homo sapiens) (P06401 whole entry, looked up): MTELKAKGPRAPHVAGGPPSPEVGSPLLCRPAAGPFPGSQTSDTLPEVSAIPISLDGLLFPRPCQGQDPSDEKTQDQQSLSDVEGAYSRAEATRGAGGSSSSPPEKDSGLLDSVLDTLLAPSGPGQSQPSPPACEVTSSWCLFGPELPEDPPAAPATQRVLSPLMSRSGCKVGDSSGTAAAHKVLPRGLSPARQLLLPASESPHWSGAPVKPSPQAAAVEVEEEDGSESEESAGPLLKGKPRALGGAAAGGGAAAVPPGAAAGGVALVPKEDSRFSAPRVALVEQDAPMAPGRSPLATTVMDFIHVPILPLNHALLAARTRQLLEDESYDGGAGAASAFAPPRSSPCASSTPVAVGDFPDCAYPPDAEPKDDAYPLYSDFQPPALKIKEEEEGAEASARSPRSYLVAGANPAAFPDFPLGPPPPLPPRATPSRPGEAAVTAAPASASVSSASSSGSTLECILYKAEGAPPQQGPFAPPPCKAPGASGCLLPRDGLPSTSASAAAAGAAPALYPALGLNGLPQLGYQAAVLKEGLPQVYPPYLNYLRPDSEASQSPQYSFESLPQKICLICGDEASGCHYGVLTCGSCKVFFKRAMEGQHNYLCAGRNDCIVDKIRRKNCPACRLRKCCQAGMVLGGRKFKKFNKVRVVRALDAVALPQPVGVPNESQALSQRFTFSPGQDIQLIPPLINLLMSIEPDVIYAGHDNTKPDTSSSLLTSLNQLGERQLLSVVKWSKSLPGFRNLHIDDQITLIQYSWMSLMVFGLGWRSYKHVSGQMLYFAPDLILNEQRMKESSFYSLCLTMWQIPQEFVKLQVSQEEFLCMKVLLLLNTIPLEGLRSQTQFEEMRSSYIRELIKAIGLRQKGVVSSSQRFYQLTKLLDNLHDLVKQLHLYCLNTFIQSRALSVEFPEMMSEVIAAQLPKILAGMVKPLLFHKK
In short: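 Agonist mode, quantitative HTS format in a HEK 293T line expressing a UAS-controlled beta-lactamase reporter; 16 hr compound exposure at 37C in 2% charcoal-stripped FBS, then LiveBLAzer B/G FRET fluorescence.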

[2] = target: Progesterone receptor (Homo sapiens) (UniProt P06401); test: qHTS assay to identify small molecule antagonists of the progesterone receptor (PR) signaling pathway (AID 1346795; active = well fitted inhibition curve with a large enough effect in the signal ratio in the repeat runs, not every such curve was filed as active; the % refers to the signal ratio)
In short: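 HEK293T PR-UAS-bla reporter cells in charcoal-stripped serum (2%) received compound after a 6 hr settling period, followed by R5020 agonist at 1 nM final; 16 hr incubation preceded the FRET substrate step and fluorescence measurement.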

[3] = qHTS assay to identify small molecule antagonists of the TGF-beta/Smad signaling pathway - cell viability counter screen (AID 1346824); also: nearly all actives have a fitted effect of over 50% in size
In short: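 SBE-bla HEK 293T cells were plated overnight at 37 C, then given compounds in DMSO plus TGF-beta1 (added as 0.25 ng/mL solution) for 5 hr. After the bla read, CellTiter-Glo was added to the same wells and luminescence read after 30 min at room temperature.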

[4] = qHTS assay to identify small molecule agonists of the TGF-beta/Smad signaling pathway - cell viability counter screen (AID 1346829); also: top concentration of the series differs between compounds; nearly all actives have a fitted effect of over 45% in size
In short: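 Compound-treated SBE-bla HEK 293T cells (5 hr, 37 C) were assessed for viability with CellTiter-Glo in parallel with the reporter read.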

[5] = qHTS assay to identify small molecule agonists of the TGF-beta/Smad signaling pathway (AID 1346859; active = well fitted activation curve with a large enough effect in the signal ratio in the repeat runs, not every such curve was filed as active; the % refers to the signal ratio; also: series mostly up to about 77 µM)
In short: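 Smad-responsive beta-lactamase reporter cells (HEK 293T) received compounds from DMSO stocks after overnight attachment, were incubated 5 hr, then treated 2 hr with FRET substrate before dual-emission fluorescence measurement (405 nm excitation).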

[6] = target: Thyrotropin-releasing hormone receptor (Homo sapiens) (UniProt P34981); test: qHTS assay to identify small molecule antagonists of the thyrotropin-releasing hormone receptor (TRHR) signaling pathway (AID 1346877; active = well fitted inhibition curve with a large enough effect in the repeat runs, not every such curve was filed as active; also: series mostly up to about 51 µM)
Sequence of Thyrotropin-releasing hormone receptor (Homo sapiens) (P34981 whole entry, looked up): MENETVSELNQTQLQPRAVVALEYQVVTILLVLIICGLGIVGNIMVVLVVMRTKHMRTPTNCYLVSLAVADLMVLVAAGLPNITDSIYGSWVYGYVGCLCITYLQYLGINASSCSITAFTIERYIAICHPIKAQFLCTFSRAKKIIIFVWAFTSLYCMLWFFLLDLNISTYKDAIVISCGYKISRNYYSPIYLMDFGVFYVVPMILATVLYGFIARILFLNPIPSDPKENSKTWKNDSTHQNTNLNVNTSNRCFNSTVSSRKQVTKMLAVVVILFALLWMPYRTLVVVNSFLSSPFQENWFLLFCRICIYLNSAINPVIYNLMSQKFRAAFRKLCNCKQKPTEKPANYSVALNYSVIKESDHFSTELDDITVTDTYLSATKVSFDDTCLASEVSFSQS
In short: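 Antagonist mode: after a 5 min room-temperature compound exposure, cells were stimulated with 1 nM (final) TRH. Dye-loaded TRHR-HEK293 cells were used, and calcium-dependent fluorescence was followed for 3 min, with 15-point titrations run in triplicate.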

[7] = target: Thyrotropin-releasing hormone receptor (Homo sapiens) (UniProt P34981); test: qHTS assay to identify small molecule agonists of the thyrotropin-releasing hormone receptor (TRHR) signaling pathway (AID 1346891; calls by dose curve;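 also: HEK293 cells expressing TRHR with calcium dye readout; series mostly up to about 58 µM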)
In short: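 Agonist-mode calcium mobilisation screen: TRHR-transfected HEK293 cells cultured overnight (18 h), dye-loaded for 2 h at 37 °C, exposed to compounds, and monitored by fluorescence for 3 min.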

[8] = Caspase-3/7 induction in HepG2 cells by small molecules, qHTS assay (AID 1346978); also: nearly all actives have a fitted effect of over 15% in size
In short: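 Wild-type HepG2 cells (2,000/well) were settled 5 h at 37 C, 5% CO2, then exposed to compounds in DMSO for 17 h. Caspase-3/7 activity was read by luminescence 30 min after adding Caspase-Glo 3/7 reagent at room temperature.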

[9] = Caspase-3/7 induction in CHO-K1 cells by small molecules, qHTS cell viability counter screen (AID 1346979); also: nearly all actives have a fitted effect of over 35% in size; also: potency is read from the fitted curve at half-maximal effect
In short: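 In the same wells as the caspase read, viability of compound-treated wild-type CHO-K1 cells was assessed using CellTiter-Fluor, added after 16hr at 37C and measured by fluorescence following 1hr further incubation.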

[10] = Caspase-3/7 induction in CHO-K1 cells by small molecules, qHTS assay (AID 1346980); also: nearly all actives have a fitted effect of over 15% in size
In short: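 Wild-type cells were seeded at 1,500 per well and settled 5 hr at 37 C, 5% CO2, then exposed to DMSO-dissolved compounds for 17 hr. Caspase-Glo 3/7 reagent was added, and luminescence was read after 30min at room temperature.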

[11] = Caspase-3/7 induction in HepG2 cells by small molecules, qHTS cell viability counter screen (AID 1346981); also: nearly all actives have a fitted effect of over 30% in size; also: potency is read from the fitted curve at half-maximal effect
In short: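 CellTiter-Fluor fluorescence measured viability in the same wells used for Caspase-Glo 3/7. HepG2 (wild type) at 2,000 cells/well were pre-incubated 5 hr, dosed, and given reagent at 16 hr, with 1 hr further at 37C.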

[12] = target: Nuclear receptor subfamily 1 group I member 2 (Homo sapiens) (UniProt O75469); test: Human pregnane X receptor (PXR) small molecule agonists, qHTS assay (AID 1346982); also: nearly all actives have a fitted effect of over 35% in size; also: potency is read from the fitted curve at half-maximal effect
Sequence of Nuclear receptor subfamily 1 group I member 2 (Homo sapiens) (O75469 whole entry, looked up): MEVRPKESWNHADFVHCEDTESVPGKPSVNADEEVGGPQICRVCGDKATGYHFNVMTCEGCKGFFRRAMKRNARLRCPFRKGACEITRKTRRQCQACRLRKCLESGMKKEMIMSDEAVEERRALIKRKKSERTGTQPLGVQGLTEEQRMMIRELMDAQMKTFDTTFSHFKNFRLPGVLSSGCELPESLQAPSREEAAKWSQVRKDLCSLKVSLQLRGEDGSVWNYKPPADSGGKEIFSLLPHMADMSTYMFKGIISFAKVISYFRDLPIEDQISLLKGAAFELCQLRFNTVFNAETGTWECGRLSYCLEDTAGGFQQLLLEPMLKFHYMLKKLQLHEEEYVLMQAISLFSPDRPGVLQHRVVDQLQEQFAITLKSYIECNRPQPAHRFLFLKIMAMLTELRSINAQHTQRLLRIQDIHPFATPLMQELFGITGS
In short: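 Agonist mode: luminescence from ONE-Glo after 24 h compound exposure at 37C in HepG2 cells carrying hPXR-responsive CYP3A4 luciferase, plated in charcoal-stripped serum medium 5 h beforehand.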

[13] = target: Nuclear receptor subfamily 1 group I member 2 (Rattus norvegicus) (UniProt Q9R1A7); test: Rat pregnane X receptor (rPXR) activation by small molecules, qHTS assay (AID 1346983); conditions: rPXR luciferase reporter cells, One-Glo luminescence, 24 h; max activation: stronger effect = higher value; also: nearly all actives have a fitted effect of over 20% in size; also: potency is read from the fitted curve at half-maximal effect
Sequence of Nuclear receptor subfamily 1 group I member 2 (Rattus norvegicus) (Q9R1A7 whole entry, looked up): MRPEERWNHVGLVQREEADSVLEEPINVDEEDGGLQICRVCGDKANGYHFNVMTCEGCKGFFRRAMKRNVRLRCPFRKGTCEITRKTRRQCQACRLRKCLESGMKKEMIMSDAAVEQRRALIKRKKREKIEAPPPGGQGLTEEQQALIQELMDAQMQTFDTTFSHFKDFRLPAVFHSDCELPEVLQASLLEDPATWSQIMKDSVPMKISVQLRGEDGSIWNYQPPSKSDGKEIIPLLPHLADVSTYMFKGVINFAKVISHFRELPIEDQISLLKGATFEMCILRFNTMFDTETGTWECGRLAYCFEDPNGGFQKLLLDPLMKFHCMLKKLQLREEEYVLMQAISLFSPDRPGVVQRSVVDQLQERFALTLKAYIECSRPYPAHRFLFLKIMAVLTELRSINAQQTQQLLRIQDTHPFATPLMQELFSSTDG
In short: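 Cell-based rPXR luciferase reporter assay, 2,000 cells per well, rested 5hr at 37 C before compound addition in DMSO, then 24 hr at 37 C. One-Glo reagent was added and luminescence read after 30 min at room temperature.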

[14] = target: Nuclear receptor subfamily 1 group I member 2 (Homo sapiens) (UniProt O75469); test: CYP3A4 induction through human pregnane X receptor (PXR) by small molecules, qHTS assay (AID 1346984); also: nearly all actives have a fitted effect of over 40% in size; also: potency is read from the fitted curve at half-maximal effect
In short: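 Read-out is luminescence after One-Glo addition, following a 3 hr, 37C incubation with Luciferin-IPA CYP3A4 substrate (3uM final). Before that, compounds were on DPX-2 cells (HepG2 co-transfected with PXR element plus CYP3A4-promoter luciferase) for 24 hr at 37C.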

[15] = target: Cytochrome P450 2D6 (Homo sapiens) (UniProt P10635); test: Cytochrome P450 Family 2 Subfamily D Member 6 (CYP2D6) small molecule antagonists: luciferase reporter qHTS assay (AID 1671196); also: nearly all actives have a fitted effect of over 50% in size; also: potency is read from the fitted curve at half-maximal effect
Sequence of Cytochrome P450 2D6 (Homo sapiens) (P10635 whole entry, looked up): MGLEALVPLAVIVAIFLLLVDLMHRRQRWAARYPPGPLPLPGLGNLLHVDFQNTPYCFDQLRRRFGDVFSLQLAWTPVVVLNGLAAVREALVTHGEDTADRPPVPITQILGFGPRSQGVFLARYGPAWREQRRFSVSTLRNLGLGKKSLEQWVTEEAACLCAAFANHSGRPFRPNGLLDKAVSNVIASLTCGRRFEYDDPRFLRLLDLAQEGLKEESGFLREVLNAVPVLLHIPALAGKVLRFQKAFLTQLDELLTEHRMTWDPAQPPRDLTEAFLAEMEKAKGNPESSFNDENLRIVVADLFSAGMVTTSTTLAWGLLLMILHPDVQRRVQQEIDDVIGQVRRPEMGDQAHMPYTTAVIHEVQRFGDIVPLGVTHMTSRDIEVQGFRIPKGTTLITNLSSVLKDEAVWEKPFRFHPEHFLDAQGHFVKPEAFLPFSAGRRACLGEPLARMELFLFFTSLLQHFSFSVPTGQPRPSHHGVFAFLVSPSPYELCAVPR
In short: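 CYP2D6 activity was followed as luminescence from its luciferin product after a 1 h NADPH-driven reaction at room temperature. Enzyme-substrate mix and compound were pre-incubated for 10 min, and the signal was read 20 min after adding detection reagent.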

[16] = target: Cytochrome P450 2C19 (Homo sapiens) (UniProt P33261); test: Cytochrome P450 Family 2 Subfamily C Member 19 (CYP2C19) small molecule antagonists: luciferase reporter qHTS assay (AID 1671197); also: nearly all actives have a fitted effect of over 65% in size; also: potency is read from the fitted curve at half-maximal effect
Sequence of Cytochrome P450 2C19 (Homo sapiens) (P33261 whole entry, looked up): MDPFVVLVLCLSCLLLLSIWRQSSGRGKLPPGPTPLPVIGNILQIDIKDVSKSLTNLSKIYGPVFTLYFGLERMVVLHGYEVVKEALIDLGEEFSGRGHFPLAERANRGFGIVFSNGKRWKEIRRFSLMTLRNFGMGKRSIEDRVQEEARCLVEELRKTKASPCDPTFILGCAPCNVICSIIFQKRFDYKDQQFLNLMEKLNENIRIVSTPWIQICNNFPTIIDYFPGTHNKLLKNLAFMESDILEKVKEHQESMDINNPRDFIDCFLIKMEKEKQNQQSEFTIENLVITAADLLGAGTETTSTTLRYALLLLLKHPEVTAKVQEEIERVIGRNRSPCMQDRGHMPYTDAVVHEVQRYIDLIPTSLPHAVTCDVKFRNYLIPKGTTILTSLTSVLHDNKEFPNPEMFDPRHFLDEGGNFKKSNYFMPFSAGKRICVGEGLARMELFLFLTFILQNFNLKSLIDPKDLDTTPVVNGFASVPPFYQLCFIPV
In short: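 P450-Glo CYP2C19 screening system; proluciferin substrate; DMSO compound stocks; 10 min RT preincubation; NADPH regeneration, 1 h at 37C; luciferin detection reagent, 20 min RT; luminescence as RLU.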

[17] = qHTS assay to identify small molecule agonists of the progesterone receptor (PR) signaling pathway - cell viability counter screen (AID 1346799; calls by dose curve; also: nearly all actives have a fitted effect of over 45% in size; also: potency is read from the fitted curve at half-maximal effect)
In short: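 Counter screen for cytotoxicity: compound-treated PR-UAS-bla HEK293T cells (16 hr, 37C, 5% CO2) were assayed with CellTiter-Glo, luminescence measured after 30 min at room temperature.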

[18] = Human pregnane X receptor (PXR) small molecule agonists, qHTS cell viability counter screen (AID 1346977); also: nearly all actives have a fitted effect of over 50% in size; also: potency is read from the fitted curve at half-maximal effect
In short: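 Measures live-cell protease fluorescence (CellTiter-Fluor) in PXR-Luc HepG2 cells treated 24hr with compounds at 37C. Cells had 5hr to attach before pin transfer of DMSO solutions.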

[19] = target: Nuclear receptor subfamily 1 group I member 2 (Homo sapiens) (UniProt O75469); test: Human pregnane X receptor (PXR) activation by small molecules, qHTS assay (AID 1346985); also: nearly all actives have a fitted effect of over 40% in size
In short: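 DPX-2 cells (HepG2 co-transfected with a PXR response element and a CYP3A4-promoter luciferase construct) were seeded at 2,000 per well, rested 5 hr at 37C, then exposed to DMSO-dissolved compounds for 24 hr. Activation was read as luciferase luminescence.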

[20] = qHTS assay to identify small molecule antagonists of the progesterone receptor (PR) signaling pathway - cell viability counter screen (AID 1346798); also: nearly all actives have a fitted effect of over 50% in size; also: potency is read from the fitted curve at half-maximal effect
In short: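 Same-well multiplex: after 16 hr at 37C with compound and R5020 stimulation, HEK293T cells carrying a UAS-bla reporter received LiveBLAzer substrate (2 hr RT), then CellTiter-Glo (30 min RT) for luminescent viability.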
% is scaled to controls: 0 for no effect and ±100 for the full control effect.

COc1cc2c(cc1OC)C(C(C(=O)N(CCc1ccc(OC)c(OC)c1OC)CCc1ccc(OC)c(OC)c1OC)c1ccccc1)=NCC2 (centres undefined)
inactive: Potency [1] | Potency [2] | Potency [3] | outcome [4] | Potency [5] | outcome [6] | Potency [7] | Potency [8] | Potency [10] | Potency [14]
active: Potency [9] 26.6 µM | Potency [11] 26.6 µM | Potency [12] 2.66 µM | Potency [13] 2.51 µM | Potency [15] 5.49 µM | Potency [16] 12.3 µM

CC(=O)c1ccc2c(c1)N(CCCN(C)C)c1ccccc1S2
inactive: Potency [1] | Potency [2] | Potency [17] | Potency [3] | outcome [4] | Potency [5] | outcome [6] | Potency [7] | Potency [8] | Potency [10] | max activation [13] -2.15% | Potency [14]
active: Potency [15] 1.95 µM

CCCOC(C(=O)OC1CCN(C)CC1)(c1ccccc1)c1ccccc1
active: Potency [18] 23.7 µM | Potency [13] 15.8 µM | Potency [14] 28.2 µM | Potency [15] 7.76 µM
inactive: Potency [1] | Potency [2] | Potency [3] | outcome [4] | Potency [5] | Potency [8] | Potency [10]

OCCNCc1ccccc1
inactive: Potency [1] | Potency [2] | Potency [17] | Potency [3] | outcome [4] | Potency [5] | outcome [6] | Potency [7] | Potency [18] | Potency [8] | Potency [9] | Potency [10] | Potency [11] | Potency [12]
active: Potency [15] 35.6 µM | Potency [16] 44.8 µM

CCCCNc1ccc(C(=O)OCCOCCOCCOCCOCCOCCOCCOCCOCCOC)cc1
inactive: Potency [1] | Potency [2] | Potency [3] | outcome [4] | Potency [5] | outcome [6] | Potency [7] | Potency [18] | Potency [8] | Potency [10] | Potency [11] | Potency [12] | max activation [13] -3.41% | Potency [14] | Potency [19] | Potency [15]

CCCCCCCCCCO[C@@H]1O[C@H](CO)[C@@H](O)[C@H](O)[C@H]1O
inactive: Potency [1] | Potency [20] | Potency [3] | outcome [4] | Potency [5] | Potency [18] | Potency [8] | Potency [10] | Potency [11] | Potency [15]

CCCCCCOC(=O)NC(=N)c1ccc(NCc2nc3cc(C(=O)N(CCC(=O)OCC)c4ccccn4)ccc3n2C)cc1
inactive: Potency [1] | outcome [6] | Potency [7] | Potency [8] | Potency [10]
active: Potency [20] 21.1 µM | Potency [17] 18.8 µM | Potency [9] 29.8 µM | Potency [12] 11.9 µM | Potency [16] 2.19 µM

CCCNCC(O)COc1ccccc1C(=O)CCc1ccccc1 (centres undefined)
inactive: Potency [1] | Potency [20] | Potency [3] | outcome [4] | Potency [5] | outcome [6] | Potency [7] | Potency [8] | Potency [10] | Potency [11]
active: Potency [18] 29.8 µM

c1ccc(C(O[C@H]2CCCN(CCc3ccc4c(c3)OCO4)C2)c2ccccc2)cc1
active: Potency [15] 2.45 µM
inactive: Potency [1] | Potency [20] | Potency [3] | outcome [4] | Potency [5] | outcome [6] | Potency [7] | Potency [8] | Potency [9] | Potency [10]

CCO[Si](CCCCl)(OCC)OCC
inactive: Potency [1] | Potency [3] | outcome [4] | outcome [6] | Potency [7] | Potency [18] | Potency [8] | Potency [9] | Potency [10] | Potency [11] | Potency [12]
active: Potency [15] 22.3 µM | Potency [16] 31.4 µM

CC(CC=O)c1ccccc1 (centres undefined)
inactive: Potency [1] | Potency [20] | Potency [3] | outcome [4] | outcome [6] | Potency [7] | Potency [18] | Potency [8] | Potency [9] | Potency [10] | Potency [11] | Potency [15]

O=C(Nc1ccc(S(=O)(=O)N2CCOCC2)cc1)c1cc(Cl)ccc1NS(=O)(=O)c1ccc(Cl)s1
inactive: Potency [1] | Potency [20] | Potency [17] | Potency [3] | outcome [4] | outcome [6] | Potency [7] | Potency [8] | Potency [10] | Potency [11] | Potency [15]
active: Potency [12] 9.44 µM | Potency [16] 38.9 µM

CC(=O)OC[C@H]1O[C@@H](n2ncc(=O)[nH]c2=O)[C@H](OC(C)=O)[C@@H]1OC(C)=O
inactive: Potency [1] | Potency [3] | outcome [4] | Potency [5] | outcome [6] | Potency [7] | Potency [8] | Potency [10] | Potency [11] | Potency [12] | max activation [13] -1.15% | Potency [14]
active: Potency [20] 2.37 µM | Potency [15] 4.36 µM

CCCC(=O)Nc1ccc(O)c(C(C)=O)c1
inactive: Potency [1] | Potency [20] | Potency [3] | outcome [4] | Potency [5] | outcome [6] | Potency [7] | Potency [18] | Potency [8] | Potency [9] | Potency [10] | Potency [11] | Potency [12] | Potency [15]

O[C@@H](COc1cccc2ncccc12)CN1CCN(C2c3ccccc3[C@@H]3[C@H](c4ccccc42)C3(F)F)CC1 (some centres undefined)
active: Potency [18] 23.7 µM | Potency [9] 16.8 µM | Potency [11] 21.1 µM | Potency [12] 1.19 µM | Potency [15] 11 µM | Potency [16] 21.9 µM
inactive: Potency [1] | Potency [20] | Potency [3] | outcome [4] | Potency [5] | outcome [6] | Potency [7] | Potency [8] | Potency [10]

CN(C)c1ccc(CCO)cc1
inactive: Potency [1] | Potency [17] | Potency [3] | outcome [4] | Potency [5] | Potency [8] | Potency [9] | Potency [10] | Potency [11] | Potency [12]
active: Potency [16] 28.1 µM

C[C@@H]1C[C@H]2O[C@@]3(O[C@@H]2C(C)(C)O)[C@H](O)[C@@]2(C)[C@@H]4CC[C@H]5C(C)(C)[C@@H](O[C@@H]6OC[C@@H](O)[C@H](O)[C@H]6O)CC[C@@]56C[C@@]46CC[C@]2(C)[C@@H]13
inactive: Potency [1] | Potency [20] | Potency [3] | outcome [4] | Potency [5] | outcome [6] | Potency [7] | Potency [18] | Potency [8] | Potency [9] | Potency [10] | Potency [11] | Potency [16]
